Screens from PubChem.
UBC13 inh: blocks human UBC13 polyubiquitin chain formation; AID 485273; hit rate 0.47% among 330,000; P61088; inhibition, % at 20 µM; TR-FRET; in the data active means inhibition above about 45%, passing the limit was not always enough
MEKK2 mut-MEK5: signal of MEK5 binding to mutant human MEKK2 PB1 domain; AID 1530; percent response, % at 10 µM; hit rate 0.35% among 290,000; bead flow cytometry, Alexa488-MEK5 binding to MEKK2 mutant; in the data active means percent response above about 24%, passing the limit was not always enough
PREPL inhibitor: human PREPL enzyme inhibition; inhibition, % at 5.96 µM; Q4J6C6; recombinant PREPL, fluorescence polarization activity-based probe; AID 2751; hit rate 0.68% among 320,000; in the data active means inhibition above about 43%;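 further: 0% = enzyme with DMSO and 100% = wells lacking enzyme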
Target sequence (Q4J6C6 whole entry, looked up): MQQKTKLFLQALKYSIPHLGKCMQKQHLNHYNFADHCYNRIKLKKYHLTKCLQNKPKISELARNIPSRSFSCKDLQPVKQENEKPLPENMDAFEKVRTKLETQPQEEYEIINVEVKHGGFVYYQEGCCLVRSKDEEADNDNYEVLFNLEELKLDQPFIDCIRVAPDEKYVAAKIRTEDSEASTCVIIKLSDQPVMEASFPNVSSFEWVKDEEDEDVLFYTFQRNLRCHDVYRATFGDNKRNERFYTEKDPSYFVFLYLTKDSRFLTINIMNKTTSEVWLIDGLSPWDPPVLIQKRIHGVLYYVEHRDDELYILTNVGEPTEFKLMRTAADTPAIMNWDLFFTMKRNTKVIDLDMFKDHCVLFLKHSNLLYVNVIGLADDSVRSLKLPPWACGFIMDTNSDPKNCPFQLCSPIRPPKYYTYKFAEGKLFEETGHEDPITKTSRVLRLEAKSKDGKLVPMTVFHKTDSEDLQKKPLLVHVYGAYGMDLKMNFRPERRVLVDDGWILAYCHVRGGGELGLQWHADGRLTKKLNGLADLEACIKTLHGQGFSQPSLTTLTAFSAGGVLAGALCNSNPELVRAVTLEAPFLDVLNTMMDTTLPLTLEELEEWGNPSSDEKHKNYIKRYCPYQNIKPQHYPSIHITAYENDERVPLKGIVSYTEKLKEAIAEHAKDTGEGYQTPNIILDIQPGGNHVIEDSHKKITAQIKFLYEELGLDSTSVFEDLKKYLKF
ATG4B inh: blocks human ATG4B protease cleavage of LC3 substrate; inhibition, % at 8.33 µM; AID 504462; ATG4B cleavage of LC3-PLA2, NBD-HPC fluorescence, 1 h; hit rate 0.51% among 340,000; in the data active means inhibition above about 40%
MEKK2wt PB1 HTS: raises or lowers MEK5 binding to wildtype human MEKK2 PB1 domain; bead flow cytometry, Alexa488-MEK5 binding to MEKK2 WT; actives lie on both sides; binding response (% of control), % at 10 µM; hit rate 1.1% among 290,000; in the data active means binding response below about 67% or above about 130%
MEKK3 PB1 HTS: MEKK3-MEK5 PB1 interaction, increase or decrease | Q99759 | bead-based flow cytometry, Alexa488-MEK5 binding to MEKK3; actives lie on both sides; 0 = blocked by unlabeled MEK5, 100 = vehicle | binding response (% of control), % at 10 µM | hit rate 1.4% among 290,000;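 active means binding response more than 3 SD above or below the average of its plate-row segment, actives on both sides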;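 further: Alexa488 bead fluorescence after subtracting the streptavidin-only scavenger bead signal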
MEKK2wt confirm: raises or lowers MEK5 binding to wildtype human MEKK2, retest; shares compounds with MEKK3 PB1 HTS; bead flow cytometry, Alexa488-MEK5 binding to MEKK2 WT; actives lie on both sides; binding response (% of control), % at 10 µM; hit rate 2.4% among 5,900; AID 1892; in the data active means binding response below about 16% or above about 210%; inactive means in between
MEKK2mut-MEK5: signal of MEK5 binding to mutant human MEKK2, retest; hit rate 2% among 5,900; shares compounds with MEKK3 PB1 HTS; AID 1893; bead flow cytometry, Alexa488-MEK5 binding to MEKK2 mutant; percent response, % at 10 µM; in the data active means percent response mostly above about 71%, no sharp cut-off; inactive means mostly below about 38%;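 further: higher means compound restores mutant binding toward wildtype level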
MEKK3-MEK5 inh: MEKK3-MEK5 PB1 inhibition, single concentration confirmation. shares compounds with MEKK3 PB1 HTS. bead flow cytometry, Alexa488-MEK5 binding to MEKK3; active compounds read low. binding response (% of control), % at 10 µM. hit rate 1.8% among 5,900. AID 1894;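 active means binding response below 72% of control, or above a set upper limit, though filed actives all read lower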;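 further: 100% = DMSO only wells and 0% = binding blocked by excess unlabeled MEK5; lower values mean stronger disruption of MEK5 binding to MEKK3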
Active calls of the source: *; ! = a repeat was not active; [ ] = another dose, or the depositor's remark. Rows were chosen to be rich in hits. Some 3.1% of all compounds tested hit in one or more screens of this group.

CCc1sc(C(=O)Nc2ccccc2N2CCOCC2)cc1C was read as UBC13 inh 9, MEKK2 mut-MEK5 -2, PREPL inhibitor -6, ATG4B inh 13, MEKK2wt PB1 HTS 95 and MEKK3 PB1 HTS 89.
O=C(COC(=O)c1ccc(O)cc1)Nc1ccc2c(c1)OCO2 was read as UBC13 inh 5, PREPL inhibitor 7 and ATG4B inh 5.
CCOc1cccc2sc(N(CCCN(C)C)C(=O)c3ccc(S(=O)(=O)N(C)c4ccccc4)cc3)nc12 was read as UBC13 inh 38, MEKK2 mut-MEK5 -6, PREPL inhibitor -26, ATG4B inh -12, MEKK2wt PB1 HTS 127 and MEKK3 PB1 HTS 105.
For Oc1c(C=C2N=c3ccccc3=N2)sc(=S)n1C1CCCCC1 the results were UBC13 inh -22, MEKK2 mut-MEK5 -3, PREPL inhibitor 2, ATG4B inh 2, MEKK2wt PB1 HTS 53*![inhibitor], MEKK3 PB1 HTS 114, MEKK2wt confirm 70, MEKK2mut-MEK5 -13 and MEKK3-MEK5 inh 97.
CCNC(=S)NC1CC2CCCC(C1)N2Cc1ccc(C)cc1 (stereo unspecified) was read as UBC13 inh 6, MEKK2 mut-MEK5 15, PREPL inhibitor -57, ATG4B inh 2, MEKK2wt PB1 HTS 116 and MEKK3 PB1 HTS 108.
`CS(=O)(=O)c1ccc(CNC(=O)C2(C(F)(F)F)C/C(=C\Cc3ccccc3)CCCO2)cc1` (stereo unspecified) gave UBC13 inh 4, MEKK2 mut-MEK5 -7, PREPL inhibitor -2, ATG4B inh 8, MEKK2wt PB1 HTS 85, MEKK3 PB1 HTS 81*[inhibitor], MEKK2wt confirm 102, MEKK2mut-MEK5 5 and MEKK3-MEK5 inh 104.
Fc1ccccc1NC(=S)N1CCN(Cc2ccccc2)CC1 was read as UBC13 inh -5, MEKK2 mut-MEK5 2, PREPL inhibitor -1, ATG4B inh -3, MEKK2wt PB1 HTS 106, MEKK3 PB1 HTS 139*, MEKK2wt confirm 99, MEKK2mut-MEK5 -2 and MEKK3-MEK5 inh 98.
CC(C)COCC1CC2(CC(C)C(=O)CC2=O)C(=O)O1 (stereo unspecified) was read as UBC13 inh -7, MEKK2 mut-MEK5 17, PREPL inhibitor 12, ATG4B inh 3, MEKK2wt PB1 HTS 125, MEKK3 PB1 HTS 123*, MEKK2wt confirm 89, MEKK2mut-MEK5 -10 and MEKK3-MEK5 inh 85.
For Cc1ccc2cc([N+](=O)[O-])ccc2n1 the results were UBC13 inh -7, MEKK2 mut-MEK5 1, PREPL inhibitor 9, ATG4B inh -6, MEKK2wt PB1 HTS 95 and MEKK3 PB1 HTS 100.
Cc1occc1C(=O)NNC(=O)c1ccc(F)cc1 was read as UBC13 inh 6, MEKK2 mut-MEK5 -17, PREPL inhibitor 0, ATG4B inh -5, MEKK2wt PB1 HTS -1.0*[inhibitor], MEKK3 PB1 HTS 0.0*[inhibitor], MEKK2wt confirm 104, MEKK2mut-MEK5 2 and MEKK3-MEK5 inh 103.
For CCn1c2ccccc2c2cc(NC(=O)c3coc(=O)c(Br)c3)ccc21 the results were UBC13 inh -56, MEKK2 mut-MEK5 0, PREPL inhibitor 21, MEKK2wt PB1 HTS 72 and MEKK3 PB1 HTS 97.
`Cc1ccc(C(=O)CNc2cc(C)ccc2C)cc1` gave UBC13 inh -6, MEKK2 mut-MEK5 0, PREPL inhibitor 11, ATG4B inh 3, MEKK2wt PB1 HTS 102 and MEKK3 PB1 HTS 106.
For Cc1ccc(OC(=O)CN2C(=O)c3ccccc3C2=O)cc1C the results were UBC13 inh -3, MEKK2 mut-MEK5 -3, PREPL inhibitor -1, ATG4B inh 11, MEKK2wt PB1 HTS 97 and MEKK3 PB1 HTS 97.
`CCOC(=O)c1ccc(NC(=O)CN2C(=O)CSC2=O)cc1` gave UBC13 inh 10, MEKK2 mut-MEK5 -1, PREPL inhibitor 3, ATG4B inh -4, MEKK2wt PB1 HTS 95 and MEKK3 PB1 HTS 100.
For Cc1cccc(C)c1NC(=O)NC1(C(=O)N2CCCC2)CCCCC1 the results were UBC13 inh -1, MEKK2 mut-MEK5 -1, PREPL inhibitor 5, ATG4B inh -6, MEKK2wt PB1 HTS 96 and MEKK3 PB1 HTS 102.
Screening Cc1cc(C)c(OCCCCCNCCO)c(C)c1 returned UBC13 inh -2, MEKK2 mut-MEK5 -17, PREPL inhibitor -23, ATG4B inh -3, MEKK2wt PB1 HTS 22*[inhibitor], MEKK3 PB1 HTS 12*[inhibitor], MEKK2wt confirm 107, MEKK2mut-MEK5 2 and MEKK3-MEK5 inh 103.
`COc1cc(CCCN2C(=S)NC[C@@H]2c2ccccc2)cc(OC)c1OC` gave UBC13 inh 11, MEKK2 mut-MEK5 0, PREPL inhibitor -4, ATG4B inh -1, MEKK2wt PB1 HTS 97, MEKK3 PB1 HTS 80*[inhibitor], MEKK2wt confirm 107, MEKK2mut-MEK5 9 and MEKK3-MEK5 inh 108.
CC(C)(C)n1nnnc1C(c1cccs1)N(Cc1ccccc1)Cc1cccnc1 (stereo unspecified) was read as UBC13 inh 3, MEKK2 mut-MEK5 1, PREPL inhibitor 5, ATG4B inh -6, MEKK2wt PB1 HTS 105 and MEKK3 PB1 HTS 105.
Screening COc1cccc(C(C(=O)NCc2ccco2)N(C(=O)Cn2nnc3ccccc32)C2CC2)c1OC (stereo unspecified) returned UBC13 inh -3, MEKK2 mut-MEK5 -16, PREPL inhibitor 6, ATG4B inh 3, MEKK2wt PB1 HTS 87, MEKK3 PB1 HTS 82*[inhibitor], MEKK2wt confirm 105, MEKK2mut-MEK5 3 and MEKK3-MEK5 inh 103.
For COc1ccc(C(CC(=O)N2CCCCC2)c2c(OC)cc(OC)c3ccc(=O)oc23)cc1 (stereo unspecified) the results were UBC13 inh -3, MEKK2 mut-MEK5 0, PREPL inhibitor 6, ATG4B inh 4, MEKK2wt PB1 HTS 89 and MEKK3 PB1 HTS 101.
CC1(C)CC(=O)C2=C(C1)Nc1ncnn1C2c1cccs1 (stereo unspecified) was read as UBC13 inh -5, MEKK2 mut-MEK5 1, PREPL inhibitor -1, ATG4B inh 2, MEKK2wt PB1 HTS 124, MEKK3 PB1 HTS 145*, MEKK2wt confirm 110, MEKK2mut-MEK5 6 and MEKK3-MEK5 inh 107.
Screening CCCN(CC(=O)Nc1cc(Cl)cc(Cl)c1)CC(=O)Nc1ccc(F)c(F)c1F returned UBC13 inh 17, MEKK2 mut-MEK5 17, PREPL inhibitor -16, ATG4B inh 6, MEKK2wt PB1 HTS 165*, MEKK3 PB1 HTS 99, MEKK2wt confirm 129, MEKK2mut-MEK5 18 and MEKK3-MEK5 inh 109.
